The panel holds about 83,000 compounds, 20% with a hit somewhere; the sample as a whole holds those more often.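 Cells were grown in 96-well plates and exposed to the test compound at a single concentration for 48 hours; results are reported as percent growth, with values below 10 considered active.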 A number with no mark means an inactive call. Activity calls are given as the source filed them.
Assays:
Test in all cases: NCI-60 one-dose screen, 48 h (100 = growth as untreated, 0 = no growth, -100 = all killed)
Details in all cases: 10 µM unless noted
[1] = test system: NCI-H23 lung
[2] = test system: NCI-H226 lung
[3] = test system: NCI-H322M lung
[4] = test system: HOP-62 NSCLC
[5] = test system: NCI-H460 lung
[6] = test system: HOP-92 NSCLC
[7] = test system: NCI-H522 lung
[8] = test system: A549/ATCC NSCLC
[9] = test system: 786-0 renal
[10] = test system: DU-145 prostate
[11] = test system: K-562 leukemia
[12] = test system: MDA-MB-231 breast
[13] = test system: RXF 393 renal
[14] = test system: SF-268 CNS
[15] = test system: SF-295 CNS
[16] = test system: SF-539 CNS
[17] = test system: UACC-257 melanoma
[18] = test system: M14 melanoma
[19] = test system: MALME-3M melanoma

With CC(C)CCC[C@@H](C)[C@H]1CCC2C3=CCn4c(=O)ccc(=O)n4C3CC[C@@]21C (stereo partly specified) the growth [1] was -55.4% (active), the growth [2] was -91.8% (active) and the growth [3] was -55.3% (active). The growth [4] was -93.3% (active), the growth [5] was -89.9% (active) and the growth [6] was -94% (active). The growth [7] was -66.1% (active), the growth [8] was -79.3% (active) and the growth [9] was -100% (active). For the same compound, the growth [10] was -93.7% (active), the growth [11] was -40% (active) and the growth [12] was -89.2% (active). The growth [13] was -76% (active), the growth [14] was -91.6% (active) and the growth [15] was -92.3% (active). For the same compound, the growth [16] was -99.5% (active), the growth [17] was -79.3% (active) and the growth [18] was -98% (active).
In the case of CSc1nc(N)c(CNC(C)c2ccccc2)c(=O)n1C (stereo unspecified), the growth [1] is reported as 97.4%, the growth [2] is reported as 91.4% and the growth [3] is reported as 169%. The growth [4] was 95%, the growth [5] was 105% and the growth [6] was 89%. The growth [7] was 94.3%, the growth [8] was 97.7% and the growth [9] was 90.2%. For the same compound, the growth [10] was 118%, the growth [11] was 96.2% and the growth [12] was 114%. It also gave a growth [13] of 98.9%, a growth [14] of 106% and a growth [15] of 117%. The growth [16] was 94.9%, the growth [17] was 90.2% and the growth [18] was 97.5%.
In the case of CC12CC(C#N)CCC1O2 (stereo unspecified), the growth [1] is reported as 109%, the growth [2] is reported as 115% and the growth [3] is reported as 127%. The growth [4] was 108%, the growth [5] was 103% and the growth [6] was 93%. It also gave a growth [7] of 109%, a growth [8] of 100% and a growth [9] of 102%. It also gave a growth [10] of 127%, a growth [11] of 101% and a growth [19] of 128%. It also gave a growth [12] of 104%, a growth [13] of 119% and a growth [14] of 110%. The growth [16] was 96.6%, the growth [17] was 98.3% and the growth [18] was 107%.
In the case of Nc1nc(I)c2ncn(C3OC(CO)C(O)C3O)c2n1 (stereo unspecified), the growth [1] is reported as 112%, the growth [2] is reported as 91.6% and the growth [3] is reported as 105%. It also gave a growth [4] of 95.8%, a growth [5] of 110% and a growth [6] of 223%. For the same compound, the growth [7] was 88.9%, the growth [8] was 103% and the growth [9] was 103%. The growth [10] was 107%, the growth [11] was 118% and the growth [19] was 142%. For the same compound, the growth [12] was 101%, the growth [13] was 78.4% and the growth [14] was 107%. The growth [16] was 102%, the growth [17] was 103% and the growth [18] was 102%.
O=C(CC1Sc2ccccc2NC1=O)NNc1ccc(F)cc1 (stereo unspecified) was tested, and the growth [1] was 95.3%, the growth [2] was 84.4% and the growth [3] was 86.8%. For the same compound, the growth [4] was 57.1%, the growth [5] was 93.1% and the growth [6] was 71.4%. The growth [7] was 71.1%, the growth [8] was 92.5% and the growth [9] was 78.1%. It also gave a growth [10] of 98%, a growth [11] of 13.6% and a growth [19] of 112%. It also gave a growth [12] of 84.9%, a growth [14] of 72.1% and a growth [15] of 31%. It also gave a growth [16] of 94.8%, a growth [17] of 92.4% and a growth [18] of 31.3%.
O=C1CSC(c2ccc(O)cc2)N1c1nnc(Cn2cnnc2)o1 (stereo unspecified) showed a growth [1] of 100%, a growth [2] of 98.6% and a growth [3] of 95.8%. It also gave a growth [4] of 99.8%, a growth [5] of 115% and a growth [6] of 71.9%. For the same compound, the growth [7] was 99.1%, the growth [8] was 90.3% and the growth [9] was 94.1%. It also gave a growth [10] of 93.3%, a growth [11] of 45.3% and a growth [19] of 54.1%. The growth [12] was 94.8%, the growth [14] was 70.3% and the growth [15] was 38.6%. It also gave a growth [16] of 97.6%, a growth [17] of 96.9% and a growth [18] of 94.6%.
For O=C1CSC(c2ccccc2)N1c1ccccc1 (stereo unspecified), the growth [1] was 99.7%, the growth [2] was 96.2% and the growth [3] was 90.4%. The growth [4] was 116%, the growth [5] was 103% and the growth [6] was 82.4%. The growth [7] was 104%, the growth [8] was 103% and the growth [9] was 105%. The growth [10] was 107%, the growth [11] was 107% and the growth [12] was 103%. The growth [13] was 95.8%, the growth [14] was 105% and the growth [15] was 96.6%. For the same compound, the growth [16] was 108%, the growth [17] was 101% and the growth [18] was 99.5%.
Compound COc1cc2oc3cc(C)oc(=O)c3c2cc1OC has a growth [1] of 94.1%, a growth [2] of 96.8% and a growth [3] of 103%. It also gave a growth [4] of 93.2%, a growth [5] of 105% and a growth [6] of 92.9%. It also gave a growth [7] of 82.1%, a growth [8] of 87.7% and a growth [9] of 83.4%. For the same compound, the growth [10] was 99.6%, the growth [11] was 128% and the growth [12] was 99.4%. For the same compound, the growth [13] was 104%, the growth [14] was 108% and the growth [15] was 89.7%. For the same compound, the growth [16] was 94.8%, the growth [17] was 92.8% and the growth [18] was 102%.
C=C(C)[C@@H]1CC[C@@]2(C(=O)O)CC[C@]3(C)C(CCC4[C@@]5(C)CCC(OS(=O)(=O)c6ccccc6)C(C)(C)C5CC[C@]43C)C12 (stereo partly specified) showed a growth [1] of 37.2%, a growth [2] of 69.2% and a growth [3] of 73.6%. The growth [4] was 57.4%, the growth [5] was 42.3% and the growth [6] was 51%. The growth [7] was 32.5%, the growth [8] was 17.8% and the growth [9] was 56.5%. The growth [10] was 55.4%, the growth [11] was 46.5% and the growth [12] was 67.4%. The growth [13] was 73.8%, the growth [14] was 70.6% and the growth [15] was -32.7% (active). The growth [16] was 52.4%, the growth [17] was 32% and the growth [18] was 60.8%.
Work on c1ccc2[nH]c(SSc3nc4ncncc4[nH]3)nc2c1 yielded a growth [1] of 32.1%, a growth [2] of 57.6% and a growth [3] of 73.5%. For the same compound, the growth [4] was 21.2%, the growth [5] was 42.7% and the growth [6] was 27.5%. For the same compound, the growth [7] was 35.6%, the growth [8] was 80% and the growth [9] was 16%. It also gave a growth [10] of 29.5%, a growth [11] of 17.1% and a growth [12] of 36.1%. For the same compound, the growth [13] was 64.7%, the growth [14] was 30.1% and the growth [15] was -39% (active). The growth [16] was 8.16% (active), the growth [17] was 42% and the growth [18] was 8.49% (active).
In the case of C=C(C=O)[C@@H]1CC=C(C=O)CC1, the growth [1] is reported as -4.9% (active), the growth [2] is reported as 71.2% and the growth [3] is reported as -24.7% (active). The growth [4] was -19.7% (active), the growth [5] was -16.6% (active) and the growth [6] was -39.9% (active). For the same compound, the growth [7] was 5.01% (active), the growth [8] was 15.6% and the growth [9] was -19.3% (active). The growth [10] was -74.6% (active), the growth [11] was -23.2% (active) and the growth [19] was -31.1% (active). The growth [12] was -25.9% (active), the growth [14] was -16.7% (active) and the growth [15] was -15.7% (active). For the same compound, the growth [16] was -60.4% (active), the growth [17] was -9.83% (active) and the growth [18] was 14.8%.
For CCOc1cccnc1/C=N/NC(N)=S, the growth [1] was 73.8%, the growth [2] was 53.9% and the growth [3] was 6.61% (active). For the same compound, the growth [4] was 64.9%, the growth [5] was 19.9% and the growth [6] was 46.5%. The growth [7] was 79.1%, the growth [8] was 48% and the growth [9] was 51.6%. It also gave a growth [10] of 34.4%, a growth [11] of 31.4% and a growth [12] of 49.6%. For the same compound, the growth [13] was 61.4%, the growth [14] was 32.9% and the growth [15] was 5.53% (active). It also gave a growth [16] of 47.7%, a growth [17] of 95.7% and a growth [18] of 42.4%.
For COc1ccc(CN2C(=O)/C(=C\c3cc(OC)c(OC)c(OC)c3)c3ccccc32)cc1, the growth [1] was -8.08% (active), the growth [2] was 11.8% and the growth [3] was 19.6%. The growth [4] was -33% (active), the growth [5] was -53% (active) and the growth [6] was 0.884% (active). The growth [7] was -54.1% (active), the growth [8] was 9.31% (active) and the growth [9] was 1.15% (active). For the same compound, the growth [10] was 9.87% (active), the growth [11] was 5.28% (active) and the growth [12] was 5.55% (active). For the same compound, the growth [13] was -69.6% (active), the growth [14] was 10.4% and the growth [15] was -46% (active). The growth [16] was -84.9% (active), the growth [17] was -9.5% (active) and the growth [18] was -32% (active).
O=C1Nc2ccccc2SC1c1ccccc1Cl (stereo unspecified) gave a growth [1] of 102%, a growth [2] of 104% and a growth [3] of 95.6%. The growth [4] was 96.3%, the growth [5] was 116% and the growth [6] was 69.2%. The growth [7] was 103%, the growth [8] was 90% and the growth [9] was 97.5%. The growth [10] was 108%, the growth [11] was 41.2% and the growth [19] was 81.9%. It also gave a growth [12] of 98.9%, a growth [14] of 87.8% and a growth [15] of 58.2%. It also gave a growth [16] of 109%, a growth [17] of 100% and a growth [18] of 93.7%.
Work on CCOC(=O)Cc1csc2nc(-c3ccccc3)nn12 yielded a growth [1] of 97.9%, a growth [2] of 101% and a growth [3] of 125%. It also gave a growth [4] of 103%, a growth [5] of 108% and a growth [6] of 79.1%. The growth [7] was 103%, the growth [8] was 105% and the growth [9] was 92%. For the same compound, the growth [10] was 108%, the growth [11] was 128% and the growth [12] was 104%. The growth [13] was 110%, the growth [14] was 105% and the growth [15] was 127%. It also gave a growth [16] of 95.6%, a growth [17] of 119% and a growth [18] of 104%.
Compound Cc1cc(=O)c2cc3nc(-c4cccnc4)oc3c(Br)c2o1 has a growth [1] of 90%, a growth [2] of 116% and a growth [3] of 109%. The growth [4] was 101%, the growth [5] was 104% and the growth [6] was 92%. It also gave a growth [7] of 62.9%, a growth [8] of 97.2% and a growth [9] of 96.8%. It also gave a growth [10] of 119%, a growth [11] of 84% and a growth [19] of 98.7%. It also gave a growth [12] of 111%, a growth [14] of 107% and a growth [15] of 120%. It also gave a growth [16] of 106%, a growth [17] of 106% and a growth [18] of 98.8%.
With O=C(O)CC1Sc2ccccc2NC1=O (stereo unspecified) the growth [1] was 89.1%, the growth [2] was 95.2% and the growth [3] was 104%. For the same compound, the growth [4] was 96.3%, the growth [5] was 195% and the growth [6] was 73.1%. For the same compound, the growth [7] was 81%, the growth [8] was 106% and the growth [9] was 108%. It also gave a growth [10] of 116%, a growth [11] of 70.4% and a growth [19] of 106%. For the same compound, the growth [12] was 108%, the growth [14] was 100% and the growth [15] was 104%. It also gave a growth [16] of 145%, a growth [17] of 98.5% and a growth [18] of 89.5%.

Reference: PubChem BioAssay (NCI)
